A selection: hits, their analogues and other compounds. The true share with any hit is near 7.3%.
VACV mCherry inh: vaccinia inhibition (mCherry reporter); Vaccinia virus mCherry reporter infection, fluorescence; Potency, µM (series often up to 36.5 µM), for the others: at the highest dose activity change, negative = inhibition, hits mostly inhibitors; 310,000 compounds, 0.63% hits; AID 720579; calls by dose curve; tested in A549 cells; further: potency means the concentration at half of the fitted maximal effect; nearly all actives have a fitted effect of over 35% in size
Vaccinia Venus: inhibitors of vaccinia virus (Venus reporter); Vaccinia virus Venus reporter expression, fluorescence; Potency, µM (top dose mostly 36.5 µM), for the others: top-dose activity change, negative = inhibition, most hits filed as inhibitors; 330,000 compounds, 0.46% hits; AID 720580; calls by dose curve; tested in A549 cells; further: potency means the concentration at half of the fitted maximal effect; nearly all actives have a fitted effect of over 30% in size
HCV inhibitor: blocks hepatitis C virus; Huh7.5.1 HCVcc-Cre infection, luciferase reporter, 44 h; Potency, µM (titrated, usually from 41.8 µM), for inactives: at the top dose activity change, negative = inhibition, usual class: inhibitors; 340,000 compounds, 3.4% hits; active means well fitted inhibition curve with a large enough effect; inconclusive means small, poorly fitted or top-dose-only effect, or another doubt; inactive means no such curve, though single readings can be large or run the other way; further: potency means the concentration at half of the fitted maximal effect
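Antiviral activity was scored by luciferase reporter output from cells infected with HCVcc-Cre (~0.5 moi) in presence of compound, 44 h infection period, cells seeded 1,000/well 4 h prior.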
FMDV inh: blocks foot and mouth disease virus. 410,000 compounds, 1.2% hits. Potency, µM (top dose mostly 57.9 µM), inactives show at the highest dose activity change, negative = inhibition, usual class: inhibitors. FMDV antiviral cell-based qHTS; calls by dose curve; tested in HEK293T cells; further: read-out not given here; potency means the concentration at half of the fitted maximal effect; nearly all actives have a fitted effect of over 45% in size
HCMV inh: inhibitors of human cytomegalovirus; HFF cells, HCMV-luciferase reporter, 72 h; hits give low values; activity change, negative = inhibition, % at 57.5 µM; 410,000 compounds, 4.5% hits; in the data active means activity change below about -60%; inconclusive means no clear call, values can overlap the other calls; inactive means above about -39%
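Human foreskin fibroblasts infected with luciferase-reporter HCMV at MOI 1 PFU/cell, compounds at two doses. Luciferase measured 72 h post infection; normalized to buffer-only basal and Salinomycin (10uM) controls.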
* hit, by the source's call; [ ] = remark or other dose. On the % scale 0 is the no-effect control and ±100 the full control effect.

Results for Cc1cc(C)n(-c2nc(NCCO)c3c4c(sc3n2)CCCC4)n1 ?
Vaccinia Venus: inconclusive; HCV inhibitor: 7.1µM*; FMDV inh: -9%; HCMV inh: -29

How did O=C(NCc1ccccc1)c1ccc(Cl)cc1 do in these assays?
HCV inhibitor: -7%; FMDV inh: 12%; HCMV inh: -33

Results for C(=C\c1sc(Nc2ccccc2)n[n+]1-c1ccccc1)/c1ccccc1 ?
VACV mCherry inh: inconclusive; Vaccinia Venus: 8.9µM*; HCV inhibitor: -2%; FMDV inh: 6.3µM*; HCMV inh: -4

How did Cc1ccc(C(C)C)c2c1C(c1ccc3c(c1)OCO3)CC(=O)O2 (centres undefined) do in these assays?
VACV mCherry inh: inconclusive; Vaccinia Venus: -12%; HCV inhibitor: 13µM*; FMDV inh: 0%; HCMV inh: -15

How did C=CCNC(=S)Nc1ccc(OC(F)F)c(Cl)c1 do in these assays?
VACV mCherry inh: -20%; Vaccinia Venus: -9%; HCV inhibitor: 11µM*; FMDV inh: 29%; HCMV inh: inconclusive

How did COc1ccc2c(c1)[C@@H](NS(C)(=O)=O)[C@H](C)[C@@H](c1ccccc1)N2C(=O)Nc1ccc(C(F)(F)F)cc1 do in these assays?
HCMV inh: -25

What do the screens show for `CCOC(=O)c1sc(NC(=O)c2cccs2)cc1C`?
Vaccinia Venus: -25%; HCV inhibitor: inconclusive; FMDV inh: 50%; HCMV inh: 21

What do the screens show for `CCCCCCn1c(=O)n2n(c1=O)C[C@]1(OC(=O)NCc3ccco3)CN(S(=O)(=O)c3ccc(C)cc3)C[C@]1(O)C2`?
VACV mCherry inh: inactive; Vaccinia Venus: -22%; FMDV inh: inconclusive; HCMV inh: -27

What do the screens show for `CCOC(=O)c1c(-c2ccccc2)csc1NC(=O)C1CCCO1` (centres undefined)?
VACV mCherry inh: inactive; Vaccinia Venus: -9%; HCV inhibitor: 10µM*; HCMV inh: 10

What do the screens show for `COCCn1c(SCC(=O)Nc2ccc(S(N)(=O)=O)cc2)nc2ccccc21`?
VACV mCherry inh: -20%[1.46 µM]; Vaccinia Venus: -13%; HCV inhibitor: 2%; FMDV inh: -4%; HCMV inh: 15

What do the screens show for `O=C(CSc1nc2ccccc2c(=O)[nH]1)Nc1ccc([N+](=O)[O-])cc1`?
VACV mCherry inh: inconclusive; Vaccinia Venus: 20µM*; HCV inhibitor: -21%; FMDV inh: inconclusive; HCMV inh: -31

Results for Cn1c(=S)oc2ccccc21 ?
VACV mCherry inh: inactive[7.34 µM]; Vaccinia Venus: 4%[7.34 µM]; HCV inhibitor: 11%; FMDV inh: -1%; HCMV inh: 29

Results for COc1ccc(CCNCc2c(OC)ccc3ccccc23)cc1OC ?
HCV inhibitor: 11µM*; FMDV inh: -29%; HCMV inh: -12

Results for CC(C)(C)c1cc(C(=O)N/N=C/c2ccc(F)cc2)n(-c2ccccc2)n1 ?
VACV mCherry inh: -11%; Vaccinia Venus: -23%; HCV inhibitor: inconclusive; FMDV inh: -6%; HCMV inh: -74*

Results for C=C1C/C(C)=C/CCc2cc(OS(=O)(=O)C(F)(F)F)ccc2-c2ccc(OC)c(OC)c21 ?
HCMV inh: -1

Results for COc1cc(C2C(=O)N(C3CCCCCC3)CC(=O)N2CCc2ccccc2)ccc1OC(C)C (centres undefined) ?
VACV mCherry inh: -9%; Vaccinia Venus: -5%; FMDV inh: -17%; HCMV inh: -32

How did CCN(CC)S(=O)(=O)c1ccc(C)c(NC(=S)N2CCN(Cc3ccc4c(c3)OCO4)CC2)c1 do in these assays?
VACV mCherry inh: -26%; Vaccinia Venus: -15%; HCV inhibitor: 6.3µM*; FMDV inh: 20µM*; HCMV inh: -99*

What do the screens show for `O=C(NCC(=O)N1CCCCC1)c1sc2ccccc2c1Cl`?
HCV inhibitor: 2%; FMDV inh: 46%; HCMV inh: 18

Results for CCOC(=O)c1ccc(N2C(=O)c3n[nH]c(-c4cccs4)c3C2c2cccc(OC)c2)cc1 (centres undefined) ?
VACV mCherry inh: -10%; Vaccinia Venus: -14%; FMDV inh: inconclusive; HCMV inh: -107*

What do the screens show for `CC1CCN(C(=O)c2ncn3c2c(=O)[nH]c2cccnc23)CC1`?
VACV mCherry inh: inactive; Vaccinia Venus: -3%; FMDV inh: -18%; HCMV inh: -20

What do the screens show for `Cc1cc(N2CCN(C(=O)Nc3ccc(F)cc3F)CC2)c2ccccc2n1`?
VACV mCherry inh: -19%; Vaccinia Venus: -11%; HCV inhibitor: inconclusive; FMDV inh: -23%

How did O=C(CCc1ccccc1)N1CCc2c([nH]c3ccccc23)C1c1ccc(F)cc1 (centres undefined) do in these assays?
VACV mCherry inh: -26%; Vaccinia Venus: -14%; FMDV inh: 2%; HCMV inh: -90*

What do the screens show for `O=C(Oc1cccc(Nc2ncnc3ccccc23)c1)c1ccccc1Cl`?
VACV mCherry inh: inconclusive; Vaccinia Venus: inconclusive; HCV inhibitor: inconclusive; FMDV inh: 18µM*; HCMV inh: -13

How did Cc1cccc(OCC(=O)Nc2ccc3c(c2)nc(CCN2CCC(C)CC2)n3C)c1 do in these assays?
HCV inhibitor: inconclusive; FMDV inh: -16%; HCMV inh: -69*

How did Cc1oc(-c2ccccc2Cl)nc1Cn1cccc1C1=NC(c2ccccc2)CO1 (centres undefined) do in these assays?
VACV mCherry inh: -28%; Vaccinia Venus: -12%; HCV inhibitor: 11µM*; FMDV inh: inconclusive; HCMV inh: inconclusive

Results for Cc1cnc(CNC(=O)c2csc([C@@H]3C[C@H](O)[C@@H](CO)O3)n2)cn1 ?
VACV mCherry inh: 0%; Vaccinia Venus: 70%; FMDV inh: -10%; HCMV inh: -14

What do the screens show for `COc1cc(S(=O)(=O)Nc2ccc3nc(C)sc3c2)ccc1NC(C)=O`?
HCV inhibitor: inconclusive; FMDV inh: 6%; HCMV inh: -88*

What do the screens show for `O=C(CSc1nc2c(sc3ccccc32)c(=O)n1-c1ccccc1)NCc1ccco1`?
HCV inhibitor: 0%; FMDV inh: -7%; HCMV inh: -81*

Results for CCCCc1ccc(S(=O)(=O)NCCCN2CCCC2=O)cc1 ?
VACV mCherry inh: -1%; Vaccinia Venus: -20%; FMDV inh: 10%; HCMV inh: -17

Results for O=C(Nc1ccc2oc(-c3cccnc3)nc2c1)c1ccco1 ?
VACV mCherry inh: -14%[1.46 µM]; Vaccinia Venus: -22%; HCV inhibitor: -4%; FMDV inh: 23%; HCMV inh: 10

Results for Cc1ccc(S(=O)(=O)N2CCOCC2)cc1NC(=O)COC(=O)CNC(=O)c1ccc(Cl)cc1Cl ?
VACV mCherry inh: inactive; Vaccinia Venus: -12%; HCV inhibitor: 4%; FMDV inh: -12%; HCMV inh: -68*

Results for COC(=O)c1c(NC(=S)NN2CCN(C)CC2)sc2c1CCC(C)C2 (centres undefined) ?
VACV mCherry inh: -20%; Vaccinia Venus: -15%; HCV inhibitor: 2.8µM*; FMDV inh: -15%; HCMV inh: 14
